Assays:
Assay in all cases: log2 ratio of Biotin-Ahx-Ub-VS probe labelling (fragment/DMSO); higher = less target engagement (more negative = stronger competition), active = hit call of the paper (q ≤ 0.05, log2 ratio ≤ -1)
Settings in all cases: compound concentration: 200 uM; treatment time: 3 h
OTUD6B = molecular target: T1, OTUD6B (UniProt Q8N6M0)
T1 sequence (whole entry): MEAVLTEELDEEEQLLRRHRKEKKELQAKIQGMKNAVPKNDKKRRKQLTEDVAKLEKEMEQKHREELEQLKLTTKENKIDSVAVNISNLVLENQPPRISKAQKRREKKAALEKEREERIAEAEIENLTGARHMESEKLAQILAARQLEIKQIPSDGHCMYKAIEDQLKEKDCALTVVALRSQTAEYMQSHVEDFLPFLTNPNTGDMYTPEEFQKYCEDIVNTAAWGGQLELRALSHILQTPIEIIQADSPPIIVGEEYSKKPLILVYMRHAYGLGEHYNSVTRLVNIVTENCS
Method in brief: (§1)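 Each value is an average log2 ratio of fragment to vehicle, tested by unpaired t-test. The underlying Spectronaut label-free quantities were global-median-normalised, and only proteins with ≥2 unique peptides were included. Triplicate HEK293T lysate samples (495 µg) were exposed to fragment at 200 µM or vehicle for 3 h, then to Biotin-Ahx-Ub-VS at 0.5 µM final for 1 h, before NeutrAvidin enrichment of labelled DUBs, LysC and trypsin digestion, and diaPASEF LC-MS/MS.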

OTUD7B = molecular target: T2, OTUD7B (UniProt Q6GQQ9)
T2 sequence (whole entry): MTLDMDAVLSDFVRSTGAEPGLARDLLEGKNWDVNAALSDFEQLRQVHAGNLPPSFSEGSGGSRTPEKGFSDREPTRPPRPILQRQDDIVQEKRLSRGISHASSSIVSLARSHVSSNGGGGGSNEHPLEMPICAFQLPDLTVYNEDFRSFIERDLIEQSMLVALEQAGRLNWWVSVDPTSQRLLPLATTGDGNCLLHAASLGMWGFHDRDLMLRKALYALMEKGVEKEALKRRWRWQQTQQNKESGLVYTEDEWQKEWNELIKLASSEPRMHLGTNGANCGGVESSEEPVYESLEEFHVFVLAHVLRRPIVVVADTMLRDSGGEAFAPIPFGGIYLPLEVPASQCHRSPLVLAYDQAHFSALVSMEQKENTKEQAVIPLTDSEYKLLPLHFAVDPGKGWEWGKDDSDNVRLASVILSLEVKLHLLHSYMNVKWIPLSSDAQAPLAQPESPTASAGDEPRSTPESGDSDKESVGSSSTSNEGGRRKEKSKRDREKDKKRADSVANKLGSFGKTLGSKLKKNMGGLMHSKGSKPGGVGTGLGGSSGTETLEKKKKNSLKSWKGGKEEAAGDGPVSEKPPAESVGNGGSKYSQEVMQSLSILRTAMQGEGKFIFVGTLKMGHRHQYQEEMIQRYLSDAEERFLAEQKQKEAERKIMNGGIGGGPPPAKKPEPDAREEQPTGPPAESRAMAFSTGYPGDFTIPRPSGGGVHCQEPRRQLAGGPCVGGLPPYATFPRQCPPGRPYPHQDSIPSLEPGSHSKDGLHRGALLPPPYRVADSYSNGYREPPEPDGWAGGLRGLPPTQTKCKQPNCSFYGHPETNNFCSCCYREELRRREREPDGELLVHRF
Method in brief: as §1

PRPF8 = PRPF8 (UniProt Q6P2Q9)
Method in brief: as §1

PSMD7 = molecular target: T3, PSMD7 (UniProt P51665)
T3 sequence (whole entry): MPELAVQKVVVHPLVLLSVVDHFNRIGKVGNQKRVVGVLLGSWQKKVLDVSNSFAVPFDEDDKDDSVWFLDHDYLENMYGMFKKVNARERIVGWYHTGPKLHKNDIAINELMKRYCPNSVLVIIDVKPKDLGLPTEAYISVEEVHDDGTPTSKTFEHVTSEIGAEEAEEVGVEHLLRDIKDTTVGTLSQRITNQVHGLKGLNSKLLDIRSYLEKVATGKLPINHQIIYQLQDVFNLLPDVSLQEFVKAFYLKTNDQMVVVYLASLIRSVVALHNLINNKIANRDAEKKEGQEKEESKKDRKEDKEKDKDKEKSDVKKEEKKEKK
Method in brief: as §1

UCHL1 = UCHL1 (UniProt P09936)
Sequence of UCHL1 (P09936 whole entry, looked up): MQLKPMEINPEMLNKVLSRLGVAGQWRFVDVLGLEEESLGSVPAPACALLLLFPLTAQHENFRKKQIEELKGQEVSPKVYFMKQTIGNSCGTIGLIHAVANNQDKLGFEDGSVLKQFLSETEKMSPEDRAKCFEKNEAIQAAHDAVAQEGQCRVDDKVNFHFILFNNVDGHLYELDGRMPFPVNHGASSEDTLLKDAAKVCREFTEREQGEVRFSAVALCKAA
Method in brief: as §1

UCHL3 = molecular target: T4, UCHL3 (UniProt P15374)
T4 sequence (whole entry): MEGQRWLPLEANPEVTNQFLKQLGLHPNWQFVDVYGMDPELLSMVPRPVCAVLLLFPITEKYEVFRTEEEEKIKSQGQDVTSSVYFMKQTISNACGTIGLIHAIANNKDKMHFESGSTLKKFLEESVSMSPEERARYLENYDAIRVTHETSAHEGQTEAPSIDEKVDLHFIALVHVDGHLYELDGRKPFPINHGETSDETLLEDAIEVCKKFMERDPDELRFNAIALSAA
Method in brief: as §1

UCHL5 = molecular target: T5, UCHL5 (UniProt Q9Y5K5)
T5 sequence (whole entry): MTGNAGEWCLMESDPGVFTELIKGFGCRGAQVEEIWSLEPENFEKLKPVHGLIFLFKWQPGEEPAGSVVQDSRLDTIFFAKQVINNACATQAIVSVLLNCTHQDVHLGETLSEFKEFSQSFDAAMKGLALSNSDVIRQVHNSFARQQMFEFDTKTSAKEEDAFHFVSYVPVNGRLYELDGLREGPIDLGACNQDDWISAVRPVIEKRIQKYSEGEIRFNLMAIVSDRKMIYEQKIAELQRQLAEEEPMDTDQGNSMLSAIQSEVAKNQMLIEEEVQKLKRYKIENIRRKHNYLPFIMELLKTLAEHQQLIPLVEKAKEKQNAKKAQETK
Method in brief: as §1

USP10 = USP10 (UniProt Q14694)
Sequence of USP10 (Q14694 whole entry): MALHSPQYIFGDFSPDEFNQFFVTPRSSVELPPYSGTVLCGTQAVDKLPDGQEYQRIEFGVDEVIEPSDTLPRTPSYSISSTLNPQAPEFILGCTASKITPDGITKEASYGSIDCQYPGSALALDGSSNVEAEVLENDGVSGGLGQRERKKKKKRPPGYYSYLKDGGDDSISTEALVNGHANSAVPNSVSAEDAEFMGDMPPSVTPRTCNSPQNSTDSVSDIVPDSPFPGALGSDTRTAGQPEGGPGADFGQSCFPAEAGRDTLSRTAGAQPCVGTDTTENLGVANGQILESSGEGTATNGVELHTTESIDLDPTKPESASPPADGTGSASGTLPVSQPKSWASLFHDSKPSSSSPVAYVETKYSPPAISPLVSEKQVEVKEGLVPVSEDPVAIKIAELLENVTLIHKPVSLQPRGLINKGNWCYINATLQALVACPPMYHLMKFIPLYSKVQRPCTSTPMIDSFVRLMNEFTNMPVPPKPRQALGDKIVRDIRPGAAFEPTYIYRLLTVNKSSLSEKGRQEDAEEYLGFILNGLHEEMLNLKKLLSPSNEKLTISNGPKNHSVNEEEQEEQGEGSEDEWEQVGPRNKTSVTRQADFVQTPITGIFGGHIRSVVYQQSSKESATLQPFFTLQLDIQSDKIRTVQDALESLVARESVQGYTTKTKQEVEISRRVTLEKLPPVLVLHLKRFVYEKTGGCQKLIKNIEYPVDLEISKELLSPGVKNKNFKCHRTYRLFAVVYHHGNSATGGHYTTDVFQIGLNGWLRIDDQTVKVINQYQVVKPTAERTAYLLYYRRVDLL
Method in brief: as §1

USP15 = molecular target: T6, USP15 (UniProt Q9Y4E8)
T6 sequence (whole entry): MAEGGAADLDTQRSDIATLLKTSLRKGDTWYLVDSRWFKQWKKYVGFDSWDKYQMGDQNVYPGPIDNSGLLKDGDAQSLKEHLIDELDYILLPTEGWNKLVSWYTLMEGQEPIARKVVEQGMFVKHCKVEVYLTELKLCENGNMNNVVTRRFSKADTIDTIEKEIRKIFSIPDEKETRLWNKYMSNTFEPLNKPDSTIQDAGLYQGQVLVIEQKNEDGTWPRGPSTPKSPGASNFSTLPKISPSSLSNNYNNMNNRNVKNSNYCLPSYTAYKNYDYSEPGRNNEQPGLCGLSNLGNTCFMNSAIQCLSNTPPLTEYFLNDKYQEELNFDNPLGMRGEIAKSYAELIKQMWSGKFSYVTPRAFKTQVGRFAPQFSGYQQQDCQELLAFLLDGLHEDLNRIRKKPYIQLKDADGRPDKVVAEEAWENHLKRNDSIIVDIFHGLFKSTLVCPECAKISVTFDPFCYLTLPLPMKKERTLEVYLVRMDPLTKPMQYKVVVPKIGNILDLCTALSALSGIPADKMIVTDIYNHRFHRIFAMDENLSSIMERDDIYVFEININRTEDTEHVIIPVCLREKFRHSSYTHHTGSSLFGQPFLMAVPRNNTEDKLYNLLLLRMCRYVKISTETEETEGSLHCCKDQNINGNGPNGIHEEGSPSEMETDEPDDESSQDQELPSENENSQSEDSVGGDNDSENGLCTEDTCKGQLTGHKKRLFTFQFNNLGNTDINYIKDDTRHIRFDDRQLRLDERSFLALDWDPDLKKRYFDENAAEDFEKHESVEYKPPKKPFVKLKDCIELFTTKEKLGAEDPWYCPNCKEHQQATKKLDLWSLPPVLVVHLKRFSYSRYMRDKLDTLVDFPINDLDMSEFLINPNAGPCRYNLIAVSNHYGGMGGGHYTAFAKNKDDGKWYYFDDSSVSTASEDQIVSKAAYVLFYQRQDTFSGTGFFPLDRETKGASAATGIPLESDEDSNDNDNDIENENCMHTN
Method in brief: as §1

USP16 = USP16 (UniProt Q9Y5T5)
Sequence of USP16 (Q9Y5T5 whole entry, looked up): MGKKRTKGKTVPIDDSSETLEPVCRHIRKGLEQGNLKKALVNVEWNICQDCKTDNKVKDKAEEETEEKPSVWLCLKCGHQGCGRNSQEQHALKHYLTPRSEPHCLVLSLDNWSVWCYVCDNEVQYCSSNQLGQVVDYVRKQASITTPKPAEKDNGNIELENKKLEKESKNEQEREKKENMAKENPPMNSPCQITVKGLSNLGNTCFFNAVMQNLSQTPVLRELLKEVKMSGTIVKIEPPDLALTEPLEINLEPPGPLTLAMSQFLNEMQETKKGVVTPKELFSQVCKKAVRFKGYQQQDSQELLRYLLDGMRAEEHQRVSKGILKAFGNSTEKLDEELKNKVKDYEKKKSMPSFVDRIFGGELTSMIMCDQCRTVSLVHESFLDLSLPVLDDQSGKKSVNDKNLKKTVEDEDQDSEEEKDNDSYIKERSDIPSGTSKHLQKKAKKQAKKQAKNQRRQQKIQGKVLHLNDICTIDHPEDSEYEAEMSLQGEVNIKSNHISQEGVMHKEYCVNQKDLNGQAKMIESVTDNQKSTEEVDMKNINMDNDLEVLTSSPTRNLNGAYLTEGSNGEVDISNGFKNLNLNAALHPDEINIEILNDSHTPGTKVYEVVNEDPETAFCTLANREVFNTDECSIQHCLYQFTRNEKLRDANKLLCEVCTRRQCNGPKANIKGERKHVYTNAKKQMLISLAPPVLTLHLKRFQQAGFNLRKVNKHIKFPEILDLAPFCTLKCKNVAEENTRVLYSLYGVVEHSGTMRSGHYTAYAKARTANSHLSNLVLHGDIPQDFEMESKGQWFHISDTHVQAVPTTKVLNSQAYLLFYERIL
Method in brief: as §1

Measured: log2 ratio of Biotin-Ahx-Ub-VS probe labelling

C#Cc1cccc(NC(=O)CCl)c1
inactive: OTUD6B -0.196 | PRPF8 0.296 | PSMD7 -0.0915 | UCHL5 -0.324 | USP10 -0.0542 | USP15 -0.414 | USP16 -0.23
active: OTUD7B -1.43 | UCHL1 -1.61 | UCHL3 -1.39
